# Assay results from PubChem BioAssay (Tox21).
# Records with an inconclusive call do not appear. Entries that show only a call come without a potency. Values without a mark were called inactive. Activity calls are given as the source filed them. Unless noted, calls come from the whole dose curve.
# Test: qHTS assay to identify small molecule agonists of H2AX (AID 1224845; active = well fitted activation curve with a large enough effect in the signal ratio in the repeat runs, not every such curve was filed as active; the % refers to the signal ratio; note: potency is the fitted concentration of half-maximal effect)
# Conditions: CHO-K1 phospho-H2AX Ser139 HTRF, 3 h; series mostly up to 154 µM
# How it was run: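 Wild-type CHO-K1 cells plated overnight, then exposed 3 hr at 37C to compounds at 15 concentrations (0.76% DMSO). Lysed, then HTRF anti-pH2AX(S139)-cryptate/anti-H2AX-d2 detection after 24 hr at room temperature; emissions 665 and 620 nm.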
row,SMILES,Potency
1,CC(C)CC#N,inactive
2,N#CC(O)c1ccccc1 (centres undefined),inactive
3,COc1ccc2c(c1OC)CN1CCc3cc4c(cc3C1C2)OCO4 (centres undefined),inactive
4,C=C(C)CN(CC)c1c([N+](=O)[O-])cc(C(F)(F)F)cc1[N+](=O)[O-],inactive
5,Nc1c(Br)cc([N+](=O)[O-])cc1[N+](=O)[O-],inactive
6,COC(=O)C(C)Oc1ccc(Oc2ccc(Cl)cc2Cl)cc1 (centres undefined),inactive
7,CC(C(=O)c1ccccc1)N(C)C (centres undefined),inactive
8,CCCSP(=O)(OCC)Oc1ccc(Br)cc1Cl (centres undefined),inactive
9,C#C[C@]1(O)C=C[C@H]2[C@@H]3CCC4=CC(=O)CC[C@@H]4[C@H]3CC[C@@]21CC,19.6 µM (active)
10,COc1ccc(C(=O)N2CCCC2=O)cc1,inactive
11,ClC(Cl)C(Cl)Cl,inactive
12,O=[N+]([O-])c1ccc(CBr)cc1,inactive
13,COC(=O)C1=CCCN(C)C1,inactive
14,CNC(=O)Oc1c(C(C)(C)C)cc(C)cc1C(C)(C)C,inactive
15,Cc1ncc(CNC(=O)N(CCCl)N=O)c(N)n1,inactive

# Test: qHTS assay to identify small molecule agonists of the hypoxia (HIF-1) signaling pathway (AID 1224846; active = well fitted activation curve with a large enough effect in the signal ratio in the repeat runs, not every such curve was filed as active; the % refers to the signal ratio)
# Conditions: HRE-bla ME-180 cells, beta-lactamase ratio, 17 h; series mostly up to 76.8 µM
# How it was run: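 In ME-180 cells bearing an HRE-bla construct, 17 h treatment with DMSO-dissolved compounds at 37C was followed by CCF4-AM loading to quantify reporter induction.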
SMILES,activation,outcome
O=C1c2ccccc2C(=O)c2ccccc21,0.0544% [at 15.8 µM],–
Clc1ccccc1N1CCNCC1,–,inactive
CC(C)(C)NCC(O)c1cc(Cl)c(N)c(Cl)c1 (centres undefined),–,inactive
Nc1ccccc1Cl,–,inactive
Nc1cc(Cl)ccc1O,–,inactive
COc1ncc(F)c2nc(S(=O)(=O)Nc3c(F)cccc3F)nn12,–,inactive
CN(N=O)C(N)=O,–,inactive
CCCCCCBr,–,inactive
ClC(Cl)Br,–,inactive
COC(=O)C(c1ccccc1)C1CCCCN1 (centres undefined),–,inactive
CNCC(=O)c1ccc(O)c(O)c1,–,inactive
CS(=O)(=O)c1cc(C(F)(F)F)ccc1C(=O)c1cnoc1C1CC1,–,inactive
Nc1cnn(-c2ccccc2)c(=O)c1Cl,–,inactive
CCCSC(=O)N(CCC)CCC,–,inactive
CCCCOC(=O)[C@@H](C)Oc1ccc(Oc2ccc(C#N)cc2F)cc1,–,inactive
NC(=O)O,–,inactive
COC(=O)c1c(C(F)F)nc(C(F)(F)F)c(C2=NCCS2)c1CC(C)C,–,inactive
CCN(CC)C(=O)[C@@H]1C=C2c3cccc4[nH]cc(c34)C[C@H]2N(C)C1,–,inactive
CCC1(c2ccccc2)C(=O)N=C(O)NC1=O (centres undefined),–,inactive
CNNC,–,inactive
CCC#N,–,inactive
O=[N+]([O-])c1ccc2c3c(cccc13)CC2,–,inactive
CC1CCCCC1NC(=O)Nc1ccccc1 (centres undefined),–,inactive

# Test: qHTS assay to identify small molecule agonists of H2AX - cell viability counter screen (AID 1224847); note: top concentration of the series differs between compounds; nearly all actives have a fitted effect of over 30% in size
# Conditions: CHO-K1 viability, CellTiter-Glo luminescence, 3 h; series mostly up to 154 µM
# How it was run: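 Counter-screen for viability: CellTiter-Glo ATP luminescence read after 3 h compound treatment (15-point titration, 0.76% DMSO final) of CHO-K1 cells at 37C, with 30 min room-temperature reagent incubation.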
SMILES,"activity change, negative = cytotoxicity",Potency
O=C1c2ccccc2C(=O)c2ccccc21,8.07% [at 31.6 µM],–
Clc1ccccc1N1CCNCC1,–,inactive
CC(C)(C)NCC(O)c1cc(Cl)c(N)c(Cl)c1 (centres undefined),–,inactive
Nc1ccccc1Cl,–,inactive
Nc1cc(Cl)ccc1O,–,inactive
COc1ncc(F)c2nc(S(=O)(=O)Nc3c(F)cccc3F)nn12,–,inactive
CN(N=O)C(N)=O,–,inactive
CCCCCCBr,–,inactive
ClC(Cl)Br,–,inactive
CC(C)CC#N,–,inactive
N#CC(O)c1ccccc1 (centres undefined),–,inactive
COC(=O)C(c1ccccc1)C1CCCCN1 (centres undefined),–,inactive
CNCC(=O)c1ccc(O)c(O)c1,–,inactive
CS(=O)(=O)c1cc(C(F)(F)F)ccc1C(=O)c1cnoc1C1CC1,–,inactive
COC(=O)C(C)Oc1ccc(Oc2ccc(Cl)cc2Cl)cc1 (centres undefined),–,inactive
Nc1cnn(-c2ccccc2)c(=O)c1Cl,–,inactive
CCCSC(=O)N(CCC)CCC,–,inactive
CC(C(=O)c1ccccc1)N(C)C (centres undefined),–,inactive

SMILES,"activity change, negative = cytotoxicity",Potency
CCCCOC(=O)[C@@H](C)Oc1ccc(Oc2ccc(C#N)cc2F)cc1,–,inactive
NC(=O)O,–,inactive
CCCSP(=O)(OCC)Oc1ccc(Br)cc1Cl (centres undefined),–,inactive
COC(=O)c1c(C(F)F)nc(C(F)(F)F)c(C2=NCCS2)c1CC(C)C,–,inactive
C#C[C@]1(O)C=C[C@H]2[C@@H]3CCC4=CC(=O)CC[C@@H]4[C@H]3CC[C@@]21CC,–,inactive
COc1ccc(C(=O)N2CCCC2=O)cc1,–,inactive
ClC(Cl)C(Cl)Cl,–,inactive
O=[N+]([O-])c1ccc(CBr)cc1,–,inactive
CCN(CC)C(=O)[C@@H]1C=C2c3cccc4[nH]cc(c34)C[C@H]2N(C)C1,–,inactive
COC(=O)C1=CCCN(C)C1,–,inactive
CCC1(c2ccccc2)C(=O)N=C(O)NC1=O (centres undefined),–,inactive
CNNC,–,inactive
CNC(=O)Oc1c(C(C)(C)C)cc(C)cc1C(C)(C)C,–,inactive
Cc1ncc(CNC(=O)N(CCCl)N=O)c(N)n1,–,inactive
CCC#N,–,inactive
O=[N+]([O-])c1ccc2c3c(cccc13)CC2,–,inactive
CC1CCCCC1NC(=O)Nc1ccccc1 (centres undefined),–,inactive

# Test: qHTS assay to identify small molecule antagonists of the estrogen related receptor (ERR) signaling pathway from Tox21 library (AID 1224848; active = well fitted inhibition curve with a large enough effect in the repeat runs; note: nearly all actives have a fitted effect of over 50% in size)
# Conditions: ERR reporter cell line, luciferase antagonist mode, 18 h; series mostly up to 92.4 µM
# How it was run: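 First, 2,000 ERR cells per well were plated and held 6 h at 37 C/5% CO2. Next, compounds in DMSO were pinned in and left 18 h at 37 C. Finally, ONE-Glo was added and luminescence read after 30 min at room temperature.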
SMILES,"activity, negative = inhibition",Potency
O=C1c2ccccc2C(=O)c2ccccc21,18.9% [at 19 µM],–
CC(C)(C)NCC(O)c1cc(Cl)c(N)c(Cl)c1 (centres undefined),–,inactive
CCCCCCBr,–,inactive
C=C(C)CN(CC)c1c([N+](=O)[O-])cc(C(F)(F)F)cc1[N+](=O)[O-],–,inactive
CS(=O)(=O)c1cc(C(F)(F)F)ccc1C(=O)c1cnoc1C1CC1,–,inactive
CCCCOC(=O)[C@@H](C)Oc1ccc(Oc2ccc(C#N)cc2F)cc1,–,inactive
NC(=O)O,–,inactive
COC(=O)c1c(C(F)F)nc(C(F)(F)F)c(C2=NCCS2)c1CC(C)C,–,inactive
CNNC,–,inactive
CCC#N,–,inactive
CC1CCCCC1NC(=O)Nc1ccccc1 (centres undefined),–,inactive
